From PubChem BioAssay
A selection: hits, their analogues and other compounds. The true share with any hit is near 4%.
TWEAK Fn14 block – blocks TWEAK-Fn14 interaction in a reporter cell assay; TWEAK-stimulated Fn14 reporter cells, luciferase luminescence, 8 h; inhibition, % at 10 µM; actives 2% (n = 360,000); AID 1159606; in the data active means inhibition above about 50%
HIF-2a block – blocks HIF-2a reporter activity; 786-0 RCC cells HIF-2a reporter, luciferase luminescence, overnight; inhibition, % at 18.8 µM; actives 0.72% (n = 360,000); AID 624352;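 active means inhibition of the luminescence signal of 40% or more relative to plate controls, in a single-dose primary screen at 18.75 µM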
Peg3 promoter – reduces Peg3 promoter-driven luciferase expression in HeLa; HeLa PEG-Prom luciferase reporter, luminescence, overnight; inhibition, % at 20 µM; actives 1.7% (n = 360,000); AID 588405;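 active means inhibition of at least 50% at 20 µM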
KKLEB cytotox – reduces viability of KKLEB cystic fibrosis airway cells | KKLEB CF airway cells viability, ATPlite luminescence, overnight; stronger effect = lower value; cells stimulated with P. aeruginosa culture filtrate | activity change (cytotoxicity), % at 5 µM | actives 0.36% (n = 360,000) | AID 602141;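 active means corrected activity change at or below -50% at 5 µM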
TROY signal inh – inhibitors of TROY-dependent NF-kB signaling. Q293 LMP1-TROYcd NF-kB luciferase reporter, 4 h. inhibition, % at 10 µM. actives 0.98% (n = 360,000). AID 1347056;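 active means compounds whose plate-normalised and pattern-corrected inhibition of the luciferase reporter signal at the single screening dose is 50% or more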
CF NFkB block – cystic fibrosis NF-kB activation inhibition; KKLEB NF-kB-GFP reporter, PAF-induced, GFP fluorescence overnight; inhibition, % at 5 µM; actives 0.86% (n = 360,000);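 active means at least 50% inhibition at 5 µM, scaled per plate between neutral and stimulator controls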;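 further: PAF is a Pseudomonas aeruginosa culture filtrate used as stimulus; plate controls were PAF-stimulated DMSO wells for no effect and unstimulated DMSO wells for full effect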
Mdm2-MdmX confirm – confirmation of inhibitors of human Mdm2/MdmX interaction, set 2; shares compounds with HIF-2a block; SaOS-2 split-luciferase Mdm2/MdmX complementation, luminescence; inhibition, % at 8 µM; actives 99% (n = 740); AID 504601;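 active means mean inhibition of the luminescence signal across two replicates at or above 26 percent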
Target sequence (O15151 whole entry, looked up): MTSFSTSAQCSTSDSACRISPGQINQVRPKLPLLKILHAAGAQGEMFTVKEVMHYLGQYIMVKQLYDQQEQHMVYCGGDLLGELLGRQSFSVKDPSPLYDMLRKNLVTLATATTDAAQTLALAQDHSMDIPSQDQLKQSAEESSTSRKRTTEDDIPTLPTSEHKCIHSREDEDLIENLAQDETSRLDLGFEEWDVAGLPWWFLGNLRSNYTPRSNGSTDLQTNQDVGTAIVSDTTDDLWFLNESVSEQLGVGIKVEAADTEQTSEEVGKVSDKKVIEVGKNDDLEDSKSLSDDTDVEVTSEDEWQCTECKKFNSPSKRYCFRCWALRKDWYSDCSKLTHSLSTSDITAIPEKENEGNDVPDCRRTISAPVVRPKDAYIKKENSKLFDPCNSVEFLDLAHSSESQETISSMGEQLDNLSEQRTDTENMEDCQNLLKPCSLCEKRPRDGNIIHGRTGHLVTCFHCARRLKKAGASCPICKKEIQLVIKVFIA
Target sequence (Q00987 whole entry, looked up): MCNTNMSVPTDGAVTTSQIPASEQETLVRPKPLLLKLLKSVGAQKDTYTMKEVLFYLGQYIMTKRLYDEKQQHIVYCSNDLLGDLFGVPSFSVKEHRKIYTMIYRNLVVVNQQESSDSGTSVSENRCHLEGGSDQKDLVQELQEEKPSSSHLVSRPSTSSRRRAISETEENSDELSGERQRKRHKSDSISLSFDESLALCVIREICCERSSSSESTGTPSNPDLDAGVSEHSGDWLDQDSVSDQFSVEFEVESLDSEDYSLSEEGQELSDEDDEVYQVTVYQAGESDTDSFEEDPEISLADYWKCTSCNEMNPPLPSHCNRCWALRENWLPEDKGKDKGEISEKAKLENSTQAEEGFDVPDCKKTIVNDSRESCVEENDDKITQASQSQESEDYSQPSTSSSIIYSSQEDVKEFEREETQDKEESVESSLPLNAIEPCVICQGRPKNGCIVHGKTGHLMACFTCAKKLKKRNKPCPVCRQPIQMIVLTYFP
HIF-2a inh conf – confirmation of HIF-2a inhibitors; shares compounds with HIF-2a block; 786-0 RCC cells, HIF-2a luciferase reporter luminescence, overnight; inhibition, % at 18.8 µM; actives 56% (n = 1,800); AID 651580;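 active means mean inhibition across four replicates of at least 40 percent at the single tested concentration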
HIF-1a counter – HIF-1a inhibition counter-screen for HIF-2a hits | shares compounds with HIF-2a block | MiaPaCa-2 HIF-1a luciferase reporter, desferoxamine, overnight | inhibition, % at 18.8 µM | actives 72% (n = 1,800);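 active means mean inhibition of the reporter signal across four replicates at the single tested dose of 50% or more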
The depositor's hits bear a star.

Screening CN(C)c1ccc(C(=O)N/N=C/c2cc(Br)cc(Br)c2O)cc1 returned TWEAK Fn14 block 11, HIF-2a block 3, Peg3 promoter 59*, KKLEB cytotox 4, TROY signal inh 2, CF NFkB block 16 and Mdm2-MdmX confirm 89*.
Cc1ccc(-c2nc3ncccn3c2Nc2ccccc2C)o1 was read as TWEAK Fn14 block -24, HIF-2a block 9, Peg3 promoter 2, KKLEB cytotox -6, TROY signal inh -35 and CF NFkB block 2.
`CCOC(=O)C1CC(CN2C(=O)c3ccccc3C2=O)OC1=O` (centres undefined) gave TWEAK Fn14 block 7, HIF-2a block -1, Peg3 promoter -2, KKLEB cytotox 14, TROY signal inh -17 and CF NFkB block -8.
For COc1ccccc1N=NNc1ccccc1OC the results were TWEAK Fn14 block -33, HIF-2a block -178, Peg3 promoter -216, KKLEB cytotox -14, TROY signal inh -48 and CF NFkB block -24.
Screening Cc1ccc(S(=O)(=O)Nc2ccccc2C(=O)N2CCCCC2C)c(C)c1NS(C)(=O)=O (centres undefined) returned TWEAK Fn14 block 27, HIF-2a block 9, Peg3 promoter 9, KKLEB cytotox -8, TROY signal inh 8 and CF NFkB block 9.
`COc1ccc(CNC(=O)CN2C(=O)NC(c3ccccc3)(c3ccccc3)C2=O)cc1` gave TWEAK Fn14 block -12, HIF-2a block 25, Peg3 promoter -4, KKLEB cytotox -1, TROY signal inh 20 and CF NFkB block 3.
`C[C@H](CO)N1C[C@H](C)[C@@H](CN(C)S(=O)(=O)c2cccs2)Oc2ccc(NC(=O)Nc3ccccc3)cc2C1=O` gave TWEAK Fn14 block 11, HIF-2a block 4, Peg3 promoter 29, KKLEB cytotox 14, TROY signal inh -2 and CF NFkB block -4.
For COCCN(CC(=O)NC1CCCCC1)C(=O)/C=C/C(=O)c1ccc(OC)cc1O the results were TWEAK Fn14 block 74*, HIF-2a block 92*, Peg3 promoter 97*, KKLEB cytotox 5, TROY signal inh 58*, CF NFkB block 26, HIF-2a inh conf 99* and HIF-1a counter 103*.
`Cc1nn(CC(C)C(=O)N2CCN(S(=O)(=O)c3ccc(Cl)cc3)CC2)c(C)c1C` (centres undefined) gave TWEAK Fn14 block 6, HIF-2a block 15, Peg3 promoter 14, KKLEB cytotox 8, TROY signal inh -4 and CF NFkB block 4.
CC(=O)c1c(C)n(-c2ccc(Br)cc2)c2ccc(O)cc12 was read as TWEAK Fn14 block 37, HIF-2a block 28, Peg3 promoter 12, KKLEB cytotox 10, TROY signal inh 11 and CF NFkB block 45.
Screening COc1cccc(-n2c(SCC(=O)Nc3cc(C)on3)nc3c([nH]c4ccccc43)c2=O)c1 returned TWEAK Fn14 block -11, HIF-2a block 39*, Peg3 promoter 28, KKLEB cytotox -11, TROY signal inh 7, CF NFkB block 8, HIF-2a inh conf 1 and HIF-1a counter 22.
`CCOC(=O)Cc1csc(NC(=S)NC(=O)c2ccccc2C)n1` gave TWEAK Fn14 block 5, HIF-2a block 54*, Peg3 promoter -8, KKLEB cytotox 3, TROY signal inh -10, CF NFkB block 6, HIF-2a inh conf 58* and HIF-1a counter 17.
Screening CCc1ccc(OCC(=O)O/N=C(\N)c2ccccn2)cc1 returned TWEAK Fn14 block -12, HIF-2a block -258, Peg3 promoter -345, KKLEB cytotox -24, TROY signal inh -30 and CF NFkB block 19.
`O=C(NNc1nc2ccccc2s1)Nc1ccc(Cl)c(Cl)c1` gave TWEAK Fn14 block 52*, HIF-2a block 40*, Peg3 promoter -10, KKLEB cytotox -19, TROY signal inh 82*, CF NFkB block 8, HIF-2a inh conf -28 and HIF-1a counter 48.
`C=CCS(=O)(=O)c1nc2ccccc2s1` gave TWEAK Fn14 block 28, HIF-2a block 88*, Peg3 promoter 104*, KKLEB cytotox -18, TROY signal inh 0, CF NFkB block 52*, HIF-2a inh conf -7 and HIF-1a counter 44.
Screening COCCn1c(SCC(=O)Nc2ccc3c(c2)OCCO3)nc2c(c1=O)SC(C)C2 (centres undefined) returned TWEAK Fn14 block -23, HIF-2a block -146, Peg3 promoter -80, KKLEB cytotox -18, TROY signal inh -42 and CF NFkB block 4.
Screening CCCc1cc(=O)[nH]c(SCC(=O)N2N=C(c3ccc(Cl)cc3)CC2c2ccco2)n1 (centres undefined) returned TWEAK Fn14 block 69*, HIF-2a block 40*, Peg3 promoter 13, KKLEB cytotox 1, TROY signal inh 29, CF NFkB block -2, HIF-2a inh conf -16 and HIF-1a counter 82*.
`Nc1cc(OC(=O)c2ccc(F)cc2)nn1S(=O)(=O)c1ccccc1` gave TWEAK Fn14 block 1, HIF-2a block 53*, Peg3 promoter 16, KKLEB cytotox 0, TROY signal inh 30, CF NFkB block 5, HIF-2a inh conf -8 and HIF-1a counter 5.
COc1ccc(/C=C\C(=O)c2c(O)ccc3c(C)cc(=O)oc23)cc1OC was read as TWEAK Fn14 block 8, HIF-2a block 55*, Peg3 promoter 42, KKLEB cytotox 1, TROY signal inh 42, CF NFkB block 17, HIF-2a inh conf 27 and HIF-1a counter 85*.
For Cc1ccc(COC(=O)CN2C(=O)NC3(CCCCC3C)C2=O)cc1 (centres undefined) the results were TWEAK Fn14 block 15, HIF-2a block -5, Peg3 promoter 4, KKLEB cytotox 6, TROY signal inh -2 and CF NFkB block 23.
`O=C(NCC(c1cccnc1)N1CCN(c2ccc(F)cc2)CC1)C1CCCCC1` (centres undefined) gave TWEAK Fn14 block 14, HIF-2a block -1, Peg3 promoter 0, KKLEB cytotox -8, TROY signal inh 1 and CF NFkB block 14.
`COc1ccc(C(C(=O)NC2CCCCC2)N(C(=O)CCl)c2ccc(C)cc2)cc1` (centres undefined) gave TWEAK Fn14 block 57*, HIF-2a block 29, Peg3 promoter 69*, KKLEB cytotox -93*, TROY signal inh -2, CF NFkB block 91* and Mdm2-MdmX confirm 102*.
